Assay results published in the supplement of paper PMC10849652.
The full data set covers some 8,800 targets. This sample favours those with a hit. About 0.5% of all pairs of compound and target were hits. A number with no mark means an inactive call.

Experiments:
Test in all cases: log2 fold change, soluble protein after heating vs DMSO (PISA); higher = thermal stabilisation; K562 lysate, 10 uM; active = over 0.2 and 3.5 SD of the protein, either way, in both replicates (recomputed)
[1] = compound: Cc1cn(-c2cc(NC(=O)c3ccc(C)c(Nc4nccc(-c5cccnc5)n4)c3)cc(C(F)(F)F)c2)cn1 [nilotinib]
Outline: (§1)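 Quantification was by TMTpro 16plex LC-MS/MS with equalised channel sums, applied to the supernatant after 21,000xg for 90 min. Samples were crude K562 extract at 1 mg/mL protein in PBS pH 7.4 with 1 mM MgCl2, treated with 10 μM compound for 30 min, heated for 3 min across 48°C-58°C, pooled and brought to 0.5% NP-40 at 4°C. Values are log-two fold changes in thermal stability relative to solvent controls, from duplicates.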

[2] = compound: Cc1nc(Nc2n[nH]c3c2CN(C(=O)N[C@H](CN(C)C)c2ccccc2)C3(C)C)c2sccc2n1
Outline: as §1

[3] = compound: Cc1nc(Nc2ncc(C(=O)Nc3c(C)cccc3Cl)s2)cc(N2CCN(CCO)CC2)n1 [dasatinib]
Outline: as §1

[4] = compound: Cc1ncc(-c2ccnc(Nc3ccc(S(C)(=O)=O)cc3)n2)n1C(C)C
Outline: as §1

[5] = compound: Cn1cc(-c2ccc3c(c2)CCN3C(=O)Cc2cccc(C(F)(F)F)c2)c2c(N)ncnc21
Outline: as §1

[6] = compound: Cn1cc(CNCC2CCN(c3ncc(C(=O)NO)cn3)CC2)c2ccccc21 [quisinostat]
Outline: as §1

[7] = compound: Cn1cncc1[C@@](N)(c1ccc(Cl)cc1)c1ccc2c(c1)c(-c1cccc(Cl)c1)cc(=O)n2C [tipifarnib]
Outline: as §1

[8] = compound: NC(=O)Nc1cc(-c2cccc(F)c2)sc1C(=O)N[C@H]1CCCNC1
Outline: as §1

[9] = compound: NC(=O)c1cnc(N[C@@H]2CCCC[C@@H]2N)nc1Nc1cccc(-n2nccn2)c1
Outline: as §1

[10] = compound: NC1(c2ccc(-c3nc4ccn5c(=O)[nH]nc5c4cc3-c3ccccc3)cc2)CCC1
Outline: as §1

Chain of UniProt O60237 (O60237 whole entry, looked up): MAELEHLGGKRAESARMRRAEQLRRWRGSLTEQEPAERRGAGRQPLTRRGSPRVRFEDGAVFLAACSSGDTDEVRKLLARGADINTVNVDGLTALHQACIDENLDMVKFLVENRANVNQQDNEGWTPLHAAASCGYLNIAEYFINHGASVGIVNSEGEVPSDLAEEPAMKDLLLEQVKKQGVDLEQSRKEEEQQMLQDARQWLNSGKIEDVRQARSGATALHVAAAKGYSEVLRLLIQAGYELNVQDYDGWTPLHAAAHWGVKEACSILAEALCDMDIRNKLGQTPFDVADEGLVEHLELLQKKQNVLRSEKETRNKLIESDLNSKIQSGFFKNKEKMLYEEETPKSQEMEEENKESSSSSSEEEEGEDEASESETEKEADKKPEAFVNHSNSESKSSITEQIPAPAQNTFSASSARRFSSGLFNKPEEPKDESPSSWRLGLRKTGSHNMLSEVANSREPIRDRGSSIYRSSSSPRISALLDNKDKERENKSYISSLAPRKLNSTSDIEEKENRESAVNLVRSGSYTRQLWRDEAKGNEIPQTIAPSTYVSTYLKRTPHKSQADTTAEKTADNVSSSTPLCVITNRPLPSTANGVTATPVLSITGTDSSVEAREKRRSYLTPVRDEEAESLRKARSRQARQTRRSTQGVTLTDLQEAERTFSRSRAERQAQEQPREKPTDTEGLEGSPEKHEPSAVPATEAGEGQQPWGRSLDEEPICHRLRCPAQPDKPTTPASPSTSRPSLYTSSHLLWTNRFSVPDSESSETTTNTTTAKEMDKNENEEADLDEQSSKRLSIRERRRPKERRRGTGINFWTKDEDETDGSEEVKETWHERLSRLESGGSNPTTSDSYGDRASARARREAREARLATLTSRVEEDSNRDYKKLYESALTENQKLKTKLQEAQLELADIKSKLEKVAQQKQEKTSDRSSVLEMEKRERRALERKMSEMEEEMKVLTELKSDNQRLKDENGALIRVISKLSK
Chain of UniProt Q4G0T1 (Q4G0T1 whole entry, looked up): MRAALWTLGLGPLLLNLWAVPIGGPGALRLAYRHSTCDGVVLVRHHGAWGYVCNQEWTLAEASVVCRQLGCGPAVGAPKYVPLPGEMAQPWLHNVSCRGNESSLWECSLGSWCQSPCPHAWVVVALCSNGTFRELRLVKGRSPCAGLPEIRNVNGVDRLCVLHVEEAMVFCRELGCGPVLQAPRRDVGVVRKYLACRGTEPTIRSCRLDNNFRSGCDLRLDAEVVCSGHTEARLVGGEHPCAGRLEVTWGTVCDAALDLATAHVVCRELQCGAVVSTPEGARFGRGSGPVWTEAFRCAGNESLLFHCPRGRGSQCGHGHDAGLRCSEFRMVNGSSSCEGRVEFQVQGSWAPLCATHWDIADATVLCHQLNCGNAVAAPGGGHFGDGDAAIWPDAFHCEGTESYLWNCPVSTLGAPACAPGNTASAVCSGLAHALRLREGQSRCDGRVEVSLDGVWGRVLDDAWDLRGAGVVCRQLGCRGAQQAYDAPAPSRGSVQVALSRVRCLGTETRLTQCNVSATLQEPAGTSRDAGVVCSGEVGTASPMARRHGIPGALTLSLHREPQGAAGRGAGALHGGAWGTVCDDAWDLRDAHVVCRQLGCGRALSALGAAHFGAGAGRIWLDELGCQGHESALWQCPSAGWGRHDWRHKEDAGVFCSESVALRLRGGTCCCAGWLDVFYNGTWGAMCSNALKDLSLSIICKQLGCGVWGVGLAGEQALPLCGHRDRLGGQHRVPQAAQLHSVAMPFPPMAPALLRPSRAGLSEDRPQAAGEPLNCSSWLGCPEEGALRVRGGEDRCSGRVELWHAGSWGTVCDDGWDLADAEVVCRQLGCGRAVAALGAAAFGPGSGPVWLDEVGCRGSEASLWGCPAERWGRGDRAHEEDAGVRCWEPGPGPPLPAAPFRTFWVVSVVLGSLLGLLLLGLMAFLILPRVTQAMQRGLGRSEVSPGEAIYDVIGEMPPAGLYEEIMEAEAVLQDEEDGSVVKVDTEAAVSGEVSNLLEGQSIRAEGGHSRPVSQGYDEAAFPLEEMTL
Chain of UniProt O94880 (O94880 whole entry, looked up): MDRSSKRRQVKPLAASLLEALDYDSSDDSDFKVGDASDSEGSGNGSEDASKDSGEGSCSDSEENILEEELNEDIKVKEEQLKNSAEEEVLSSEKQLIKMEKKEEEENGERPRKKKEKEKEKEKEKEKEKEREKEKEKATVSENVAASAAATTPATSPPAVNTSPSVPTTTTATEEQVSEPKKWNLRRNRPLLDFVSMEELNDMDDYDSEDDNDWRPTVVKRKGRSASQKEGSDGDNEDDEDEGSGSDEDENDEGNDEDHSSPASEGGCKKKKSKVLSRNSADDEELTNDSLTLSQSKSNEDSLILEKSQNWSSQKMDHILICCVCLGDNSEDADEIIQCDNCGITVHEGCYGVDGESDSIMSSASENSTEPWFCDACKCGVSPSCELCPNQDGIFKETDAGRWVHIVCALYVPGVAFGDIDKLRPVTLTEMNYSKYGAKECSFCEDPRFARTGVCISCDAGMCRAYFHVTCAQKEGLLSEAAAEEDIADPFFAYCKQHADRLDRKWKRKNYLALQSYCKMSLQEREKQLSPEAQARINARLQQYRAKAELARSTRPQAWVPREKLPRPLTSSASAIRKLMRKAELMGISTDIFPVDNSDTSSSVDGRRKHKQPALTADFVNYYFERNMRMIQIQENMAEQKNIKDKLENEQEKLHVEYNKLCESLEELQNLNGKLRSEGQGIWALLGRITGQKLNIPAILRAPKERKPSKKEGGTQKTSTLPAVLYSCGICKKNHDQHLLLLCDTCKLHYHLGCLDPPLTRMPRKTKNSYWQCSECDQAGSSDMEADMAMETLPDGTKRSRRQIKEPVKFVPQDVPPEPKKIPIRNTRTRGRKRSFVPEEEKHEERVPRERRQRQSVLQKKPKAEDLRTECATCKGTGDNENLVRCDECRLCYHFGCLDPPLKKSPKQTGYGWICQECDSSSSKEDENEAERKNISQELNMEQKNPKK
Chain of UniProt P41247 (P41247 whole entry, looked up): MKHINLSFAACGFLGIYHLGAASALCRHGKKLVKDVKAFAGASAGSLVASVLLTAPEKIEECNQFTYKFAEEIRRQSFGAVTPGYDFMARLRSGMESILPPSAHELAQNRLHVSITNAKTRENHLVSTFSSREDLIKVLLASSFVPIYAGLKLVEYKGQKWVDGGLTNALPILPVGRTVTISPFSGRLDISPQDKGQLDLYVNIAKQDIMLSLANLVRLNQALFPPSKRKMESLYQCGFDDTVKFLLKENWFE
Chain of UniProt Q15173 (Q15173 whole entry, looked up): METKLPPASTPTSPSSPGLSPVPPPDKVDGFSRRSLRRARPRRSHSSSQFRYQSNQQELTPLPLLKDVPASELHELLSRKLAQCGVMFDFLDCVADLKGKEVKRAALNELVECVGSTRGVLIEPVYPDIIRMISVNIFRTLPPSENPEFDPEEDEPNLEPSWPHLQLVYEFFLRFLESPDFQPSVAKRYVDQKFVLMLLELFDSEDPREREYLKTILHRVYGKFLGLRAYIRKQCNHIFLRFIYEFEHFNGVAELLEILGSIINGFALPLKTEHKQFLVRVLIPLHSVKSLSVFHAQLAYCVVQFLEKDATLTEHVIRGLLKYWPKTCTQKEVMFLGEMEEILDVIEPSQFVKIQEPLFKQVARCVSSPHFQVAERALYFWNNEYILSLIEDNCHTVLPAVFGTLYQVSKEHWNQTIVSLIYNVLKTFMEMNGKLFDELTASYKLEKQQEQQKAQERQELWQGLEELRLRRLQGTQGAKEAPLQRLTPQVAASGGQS
Chain of UniProt O94906 (O94906 whole entry, looked up): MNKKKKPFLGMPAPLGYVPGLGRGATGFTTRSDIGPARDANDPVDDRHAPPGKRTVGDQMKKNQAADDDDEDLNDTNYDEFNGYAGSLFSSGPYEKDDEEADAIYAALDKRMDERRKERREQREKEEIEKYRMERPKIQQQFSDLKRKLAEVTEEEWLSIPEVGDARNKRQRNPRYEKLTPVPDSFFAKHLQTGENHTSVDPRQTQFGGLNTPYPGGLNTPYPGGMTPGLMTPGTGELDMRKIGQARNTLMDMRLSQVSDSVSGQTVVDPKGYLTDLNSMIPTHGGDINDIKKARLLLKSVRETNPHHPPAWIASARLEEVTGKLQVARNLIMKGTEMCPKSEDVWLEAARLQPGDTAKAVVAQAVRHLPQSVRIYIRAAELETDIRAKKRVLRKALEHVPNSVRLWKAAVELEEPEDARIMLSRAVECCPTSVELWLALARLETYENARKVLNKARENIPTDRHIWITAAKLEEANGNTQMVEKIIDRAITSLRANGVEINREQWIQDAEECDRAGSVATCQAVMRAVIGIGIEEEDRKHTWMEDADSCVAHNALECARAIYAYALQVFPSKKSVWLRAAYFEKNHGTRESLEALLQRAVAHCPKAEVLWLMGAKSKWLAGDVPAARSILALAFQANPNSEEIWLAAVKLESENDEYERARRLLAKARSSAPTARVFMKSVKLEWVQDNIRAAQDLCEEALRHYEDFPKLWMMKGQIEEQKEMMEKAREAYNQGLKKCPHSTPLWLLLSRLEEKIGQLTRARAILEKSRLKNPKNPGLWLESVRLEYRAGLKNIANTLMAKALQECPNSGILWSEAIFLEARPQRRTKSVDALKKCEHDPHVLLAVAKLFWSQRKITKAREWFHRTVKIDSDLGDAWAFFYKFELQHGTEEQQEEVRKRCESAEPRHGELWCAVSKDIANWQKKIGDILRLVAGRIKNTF
Chain of UniProt P48426 (P48426 whole entry, looked up): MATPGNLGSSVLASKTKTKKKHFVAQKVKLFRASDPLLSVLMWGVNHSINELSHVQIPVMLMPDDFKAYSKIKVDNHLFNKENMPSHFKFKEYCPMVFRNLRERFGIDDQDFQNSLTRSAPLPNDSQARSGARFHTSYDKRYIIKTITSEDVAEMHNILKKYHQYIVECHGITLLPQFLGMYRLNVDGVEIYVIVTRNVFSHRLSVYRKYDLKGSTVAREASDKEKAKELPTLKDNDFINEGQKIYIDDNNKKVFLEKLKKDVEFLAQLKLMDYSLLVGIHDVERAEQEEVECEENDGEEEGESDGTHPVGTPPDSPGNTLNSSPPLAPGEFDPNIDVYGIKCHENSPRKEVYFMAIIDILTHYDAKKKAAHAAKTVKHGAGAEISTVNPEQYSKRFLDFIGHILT

Target | log2 fold change [1] | log2 fold change [2] | log2 fold change [3] | log2 fold change [4] | log2 fold change [5] | log2 fold change [6] | log2 fold change [7] | log2 fold change [8] | log2 fold change [9] | log2 fold change [10]
PICALM (UniProt H0YEH1) | -0.023 | -0.012 | -0.039 | -0.007 | -0.005 | -0.095 | 0.019 | 0.166 | -0.021 | -0.042
PPCDC (UniProt Q96CD2) | -0.002 | -0.014 | -0.06 | -0.017 | -0.04 | -0.015 | 0.022 | 0.013 | 0 | 0.047
PRPF6 (UniProt O94906) | -0.001 | 0.021 | -0.036 | -0.005 | 0.026 | -0.067 | 0.008 | 0.044 | 0.022 | -0.019
PDXDC1 (UniProt Q6P996) | 0.058 | 0.064 | -0.098 | -0.024 | 0.022 | -0.035 | -0.074 | 0.019 | 0.042 | 0.012
PES1 (UniProt O00541) | -0.004 | 0.006 | 0.016 | -0.034 | 0.001 | -0.067 | 0.001 | 0.026 | 0.015 | -0.047
PCBP2 (UniProt H3BRU6) | 0.066 | 0.04 | 0.079 | 0.027 | -0.082 | -0.119 | -0.095 | 0.042 | -0.023 | 0.084
PCBP2 isoform 8 (UniProt Q15366) | 0.059 | 0.069 | -0.057 | 0.04 | 0.003 | 0.133 | 0.015 | 0.055 | -0.091 | -0.049
PDIA4 (UniProt P13667) | 0.008 | -0.006 | 0.006 | 0.014 | 0.004 | 0.154 | 0.029 | -0.004 | -0.02 | 0.008
PRKCD (UniProt Q05655) | 0.002 | 0.193 | -0.053 | 0.056 | 0 | 0.002 | -0.013 | -0.013 | 0.218 | 0.021
PDS5A (UniProt Q29RF7) | -0.013 | -0.002 | -0.081 | -0.003 | 0.008 | -0.113 | 0.001 | 0.047 | 0.011 | -0.023
PDCD4 (UniProt Q53EL6) | 0.028 | 0.019 | -0.026 | 0.035 | 0.005 | -0.044 | -0.008 | -0.01 | 0.009 | -0.013
PTMA (UniProt P06454) | 0.008 | -0.046 | 0.056 | 0.019 | -0.025 | 0.047 | 0.045 | 0.017 | 0.032 | -0.006
PPT2 isoform 3 (UniProt Q9UMR5) | 0.01 | -0.019 | 0.006 | -0.019 | 0.025 | -0.004 | -0.025 | 0.032 | 0.002 | 0.02
PRKAR2B (UniProt P31323) | 0.023 | -0.078 | -0.104 | 0.013 | 0.031 | 0.073 | 0.019 | -0.1 | -0.028 | 0.013
PIP4K2A (UniProt P48426) | 0.041 | -0.006 | 0.068 | 0.141 | 0.046 | -0.001 | -0.062 | 0.039 | -0.012 | -0.056
PIK3C3 (UniProt Q8NEB9) | -0.001 | -0.011 | -0.05 | 0.062 | -0.025 | -0.022 | -0.054 | 0.027 | 0.04 | -0.008
POMP (UniProt Q9Y244) | 0.021 | 0.057 | 0.048 | 0.301 (active) | 0 | -0.054 | -0.046 | -0.007 | 0.039 | -0.002
PHKG1 isoform 2 (UniProt Q16816) | -0.049 | 1.01 (active) | -0.124 | -0.204 | -0.021 | -0.151 | -0.007 | 1.31 (active) | 0.043 | -0.181
POM121C (UniProt A8CG34) |  |  |  |  |  |  |  |  | 0.022 | -0.09

Target | log2 fold change [1] | log2 fold change [2] | log2 fold change [3] | log2 fold change [4] | log2 fold change [5] | log2 fold change [6] | log2 fold change [7] | log2 fold change [8] | log2 fold change [9] | log2 fold change [10]
PREP (UniProt H0Y5Y0) |  |  |  |  |  |  |  |  | -0.087 | 
PCBP2 (UniProt F8W0G4) | 0.034 | -0.092 | -0.138 | -0.154 | 0 |  | -0.298 |  |  | 0.053
PRKDC (UniProt P78527) | -0.015 | -0.01 |  | 0.188 | 0.038 | -0.093 | -0.011 | 0.004 | 0.123 | -0.073
PPP2R5C isoform 2 (UniProt Q13362) | -0.028 | 0.021 | -0.02 | -0.068 | 0.028 | 0.347 (active) | 0.028 | -0.284 |  | -0.051
PDIA4, A0A499FI48 |  |  | -0.004 |  | 0.044 | -0.02 |  | 0.164 |  | 
PPME1 (UniProt Q9Y570) |  |  | 0.032 |  | -0.08 |  |  |  | 0.048 | 0.027
PHGDH, A0A286YFE1 |  |  | 0.086 |  | 0.258 |  |  |  | -0.29 | 
NA (UniProt Q4G0T1) |  |  | 0.054 |  | 0.095 | 0.034 |  | 0.054 |  | 0.062
PNPLA4 (UniProt P41247) |  |  | 0.099 |  | 0.194 | 0.048 |  | 0.037 |  | 
PPP2R5B (UniProt Q15173) |  |  | 0.018 |  | 0.021 | 0.058 |  | -0.025 | 0.011 | -0.015
PIAS2 (UniProt O75928) | -0.019 | -0.005 | -0.097 | 0.068 | -0.026 | 0.061 | -0.086 | 0.004 |  | 0.025
PPM1H (UniProt Q9ULR3) |  |  | 0 |  | 0.001 | -0.036 |  | -0.041 | 0 | -0.07
PPT2, A0A140T9Y1 | -0.054 | 0.086 |  | 0.089 |  |  | 0.1 |  |  | 
POLR2M (UniProt Q6EEV4) |  |  | 0.02 |  | -0.2 | 0.011 |  | 0.032 | -0.015 | 0.076
PPP1R12B isoform 6 (UniProt O60237) |  |  | -0.065 |  | 0.134 | -0.531 (active) |  | 0.006 | 0.05 | -0.075
PYGO2 (UniProt Q9BRQ0) | 0.01 | 0.044 | -0.028 | 0.063 | 0.004 | 0.016 | -0.02 | -0.015 |  | 0.029
PCBP2 (UniProt F8VRH0) | -0.221 | -0.532 |  | -0.063 |  | 0.034 | -0.167 | -0.059 | 0.232 | 0.003
PFKFB4 (UniProt Q16877) |  |  | 0.009 |  | -0.045 | 0.059 |  | -0.024 | 0.015 | 0.013
PPP2R3C (UniProt Q969Q6) | -0.139 | 0.057 | -0.061 | -0.13 | -0.009 |  | 0.057 |  | 0.038 | 0.062

Target | log2 fold change [1] | log2 fold change [2] | log2 fold change [3] | log2 fold change [4] | log2 fold change [5] | log2 fold change [6] | log2 fold change [7] | log2 fold change [8] | log2 fold change [9] | log2 fold change [10]
POLR2F (UniProt U3KPV3) |  |  | -0.024 |  | 0.038 |  |  |  |  | 
PHOSPHO2 (UniProt C9JD35) |  |  |  |  |  | 0.073 |  | -0.102 |  | 
PIK3CG (UniProt P48736) | 0.004 | -0.022 |  | 0.079 | 0.097 | -0.139 | 0.003 | 0.013 |  | -0.017
PFN1 (UniProt I3L3D5) | -0.009 | -0.088 |  | 0.108 |  |  | 0.006 |  | 0.04 | 
PUF60 isoform 2 (UniProt Q9UHX1) | -0.011 | -0.027 |  | 0.05 |  | 0.013 | 0.023 | 0.017 | -0.016 | -0.184
PFN3 (UniProt P60673) | -0.104 | 0.001 |  | 0.033 |  | -0.349 | -0.083 | -0.044 | -0.087 | 
PRKD3 (UniProt O94806) | 0.054 | -0.086 |  | -0.03 |  | -0.014 | 0.087 | -0.174 | 0.001 | 0.054
PRR4 (UniProt Q16378) | 0.047 | -0.145 |  | -0.027 |  |  | 0.05 |  | 0.032 | 0.012
PPP2CA (UniProt E7ESG8) | 0.025 | -0.108 |  | -0.232 |  |  | 0.356 |  |  | 
PRIMPOL (UniProt Q96LW4) | 0.112 | -0.089 | 0.034 | -0.15 | -0.037 | -0.039 | 0.17 | 0 |  | -0.126
PPP1R14C (UniProt Q8TAE6) | 0.075 | -0.003 | 0.105 | -0.043 | -0.173 |  | 0.073 |  | -0.184 | 
PICALM (UniProt H0YCY1) |  |  |  |  |  |  |  |  |  | 0.013
PHF14 (UniProt O94880) | -0.127 | -0.203 | -0.1 | 0.082 | 0.085 |  | 0.073 |  | -0.077 | 
PCLAF (UniProt Q15004) | -0.115 | 0.081 | 0.001 | 0.02 | -0.087 | -0.044 | 0.018 | -0.018 |  | 0.094
PIK3CD (UniProt O00329) | 0.059 | 0.006 |  | 0.122 | 0.151 | -0.091 | -0.053 | 0.02 | 0.001 | 0.127
PPIC (UniProt P45877) | -0.112 | 0.069 | 0.037 | -0.02 | -0.036 | -0.063 | 0.145 | 0.206 |  | -0.045
PIM1 isoform 2 (UniProt P11309) | 0.059 | -0.025 | -0.033 | 0.063 | 0.112 | -0.085 | 0.061 | 0.038 |  | -0.146
PDE4DIP (UniProt E9PS60) | -0.074 | 0.052 | -0.158 | -0.045 | -0.073 | -0.256 | 0.081 | -0.205 |  | -0.025
PTK2 isoform 2 (UniProt Q05397) |  |  | 0.014 |  | 0.102 |  |  |  | 0.034 | -0.168
